From PubChem BioAssay AID1159580 (chemical genetic matrix, 2015)
Hit rate of the full screen: of about 5,500 compounds, about 2,000 (36%) were called active. Another 18% or so got no clear call; they are omitted. No stated cut-off is given here; in the data, active means normalized growth mostly below about 0.91 (no sharp cut-off); inconclusive means no clear call, values can overlap the other calls; inactive means mostly above about 0.92. Some of the results follow.

Test: chemical genetic growth profiling, strain panel (AID 1159580);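 further: tested at 20 µM; growth read once vehicle control cultures reached saturation at 30 °C; 1 = growth at the plate median or of vehicle wells; lower values mean less growth of the strain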
Settings: S. cerevisiae deletion strains, growth OD
[1] = locus YHR030C, strain SLT2, hits give low values
[2] = locus YHR079C, strain IRE1, hits give low values
[3] = locus YJL095W, strain BCK1, hits give low values
[4] = locus YJR066W, strain TOR1, hits give low values
[5] = locus YLR113W, strain HOG1, hits give low values
[6] = locus YNL183C, strain NPR1, hits give low values
[7] = locus YOR231W, strain MKK1, hits give low values
[8] = locus YPL256C, strain CLN2, hits give low values

Measured: normalized growth

CC1(O)CC2C(CC1O)C2(C)C (stereo unspecified)
inactive: locus YAL021C, strain ccr4, hits give low values 0.988 | locus YAL026C, strain drs2, hits give low values 1 | locus YAL030W, strain snc1, hits give low values 0.99 | locus YBL061C, strain skt5, hits give low values 0.988 | locus YBR009C, strain hhf1, hits give low values 1.04 | locus YBR023C, strain chs3, hits give low values 0.999 | locus YBR171W, strain sec66, hits give low values 0.998 | locus YBR231C, strain swc5, hits give low values 0.993 | locus YBR279W, strain paf1, hits give low values 0.995 | locus YCL011C, strain gbp2, hits give low values 1 | locus YCL016C, strain dcc1, hits give low values 1.01 | locus YCL069W, strain vba3, hits give low values 1 | locus YCR088W, strain abp1, hits give low values 0.997 | locus YDL005C, strain med2, hits give low values 0.995 | locus YDL040C, strain nat1, hits give low values 0.999 | locus YDR001C, strain nth1, hits give low values 1.01 | locus YDR069C, strain doa4, hits give low values 1.02 | locus YDR137W, strain rgp1, hits give low values 1 | locus YDR159W, strain sac3, hits give low values 1 | locus YDR195W, strain ref2 0.988 | locus YDR297W, strain sur2, hits give low values 1.01 | locus YDR334W, strain swr1, hits give low values 1 | locus YDR335W, strain msn5, hits give low values 1 | locus YDR392W, strain spt3, hits give low values 1 | locus YEL003W, strain gim4, hits give low values 1.01 | locus YEL037C, strain rad23, hits give low values 1 | locus YEL061C, strain CIN8 (second series), hits give low values 0.999 | locus YER015W, strain faa2, hits give low values 0.995 | locus YER016W, strain bim1, hits give low values 0.998 | locus YER111C, strain swi4, hits give low values 0.989 | locus YER155C, strain BEM2 (second series), hits give low values 1 | locus YFR010W, strain ubp6, hits give low values 0.997 | locus YGL167C, strain pmr1, hits give low values 1.01 | locus YGL173C, strain kem1, hits give low values 0.999 | locus YGL227W, strain vid30, hits give low values 0.99 | locus YGL240W, strain doc1, hits give low values 1.01 | locus YGL253W, strain hxk2, hits give low values 1 | locus YHR013C, strain ard1, hits give low values 1 | locus YHR027C, strain rpn1, hits give low values 0.995 | [1] 1.04 | [2] 1.03 | locus YHR142W, strain chs7, hits give low values 1.01 | locus YJL092W, strain hpr5, hits give low values 1 | locus YJL095W, strain BCK1 (second series), hits give low values 0.996 | [3] 0.993 | locus YJL115W, strain asf1, hits give low values 0.996 | locus YJL129C, strain trk1, hits give low values 1 | locus YJL154C, strain vps35, hits give low values 0.994 | locus YJL164C, strain tpk1, hits give low values 0.998 | locus YJL166W, strain qcr8, hits give low values 1 | locus YJL187C, strain SWE1, hits give low values 0.995 | [4] 0.989 | locus YKL160W, strain elf1, hits give low values 0.994 | locus YKR026C, strain gcn3, hits give low values 0.994 | locus YKR091W, strain srl3, hits give low values 1 | locus YLL001W, strain dnm1, hits give low values 1 | locus YLL026W, hits give low values 0.998 | locus YLL041C, strain sdh2, hits give low values 0.991 | locus YLR027C, strain aat2, hits give low values 1 | [5] 0.976 | locus YLR221C, strain rsa3, hits give low values 0.999 | locus YLR258W, strain gsy2, hits give low values 0.982 | locus YLR262C, strain YPT6 (second series), hits give low values 1.02 | locus YLR320W, strain mms22, hits give low values 0.994 | locus YLR342W, strain FKS1, hits give low values 1 | locus YLR357W, strain rsc2, hits give low values 0.969 | locus YLR370C, strain arc18, hits give low values 1.01 | locus YLR384C, strain iki3, hits give low values 0.971 | locus YML120C, strain ndi1, hits give low values 1 | locus YMR058W, strain fet3, hits give low values 0.999 | locus YMR125W, strain sto1, hits give low values 0.988 | locus YMR129W, hits give low values 0.995 | locus YMR205C, strain PFK2, hits give low values 0.998 | locus YMR231W, strain pep5, hits give low values 1.01 | locus YNL071W, strain lat1, hits give low values 1 | [6] 0.935 | locus YNL209W, strain ssb2, hits give low values 1.01 | locus YNL248C, strain rpa49, hits give low values 1 | locus YNL322C, strain KRE1 (second series), hits give low values 0.981 | locus YNR049C, strain mso1, hits give low values 0.985 | locus YOR001W, strain rrp6, hits give low values 1.01 | locus YOR070C, strain gyp1, hits give low values 0.997 | locus YOR080W, strain dia2, hits give low values 1 | locus YOR083W, strain WHI5, hits give low values 0.999 | locus YOR106W, strain vam3, hits give low values 0.992 | [7] 1.03 | locus YOR265W, strain rbl2, hits give low values 1.01 | locus YOR270C, strain vph1, hits give low values 1.03 | locus YOR290C, strain snf2, hits give low values 1.01 | locus YPL051W, strain arl3, hits give low values 1 | locus YPL078C, strain atp4, hits give low values 0.999 | locus YPL106C, strain sse1, hits give low values 1.01 | locus YPL240C, strain hsp82, hits give low values 0.998 | [8] 1.02

CCOC(=O)C1C(c2c(F)cccc2Cl)C(C(=O)OCC)C(O)(C(F)(F)F)NC1(O)C(F)(F)F (stereo unspecified)
inactive: locus YAR019C, strain CDC15, hits give low values 0.984 | locus YBL105C, strain PKC1, hits give low values 0.988 | locus YBR135W, strain CKS1, hits give low values 0.994 | locus YBR136W, strain MEC1, hits give low values 0.979 | locus YBR160W, strain CDC28, hits give low values 0.993 | locus YDL017W, strain CDC7, hits give low values 0.99 | locus YDL028C, strain MPS1, hits give low values 0.993 | locus YDL101C, strain DUN1, hits give low values 0.983 | locus YDL108W, strain KIN28, hits give low values 0.994 | locus YDL132W, strain cdc53, hits give low values 0.993 | locus YDL214C, strain PRR2, hits give low values 0.986 | locus YDR052C, strain DBF4, hits give low values 0.99 | locus YDR054C, strain cdc34, hits give low values 0.985 | locus YDR226W, strain ADK1, hits give low values 0.992 | locus YDR477W, strain SNF1, hits give low values 0.998 | locus YER123W, strain YCK3, hits give low values 0.966 | locus YER133W, strain GLC7, hits give low values 0.988 | locus YFL009W, strain cdc4, hits give low values 0.991 | locus YFL029C, strain CAK1, hits give low values 0.981 | locus YFR003C, strain YPI1, hits give low values 0.992 | locus YFR019W, strain FAB1, hits give low values 0.942 | locus YFR028C, strain CDC14, hits give low values 0.991 | locus YGR040W, strain KSS1, hits give low values 0.994 | locus YGR052W, strain FMP48, hits give low values 1.05 | locus YGR092W, strain DBF2, hits give low values 1 | [1] 0.964 | [2] 0.971 | locus YHR082C, strain KSP1, hits give low values 0.994 | locus YHR205W, strain SCH9, hits give low values 0.965 | locus YIL147C, strain SLN1, hits give low values 0.987 | [3] 0.982 | locus YJL128C, strain PBS2, hits give low values 0.965 | locus YJL157C, strain FAR1, hits give low values 0.994 | locus YJR016C, strain ILV3, hits give low values 0.996 | locus YJR066W, strain TOR1 (second series), hits give low values 0.951 | [4] 0.969 | locus YKL048C, strain ELM1, hits give low values 0.988 | locus YKL067W, strain YNK1, hits give low values 0.987 | locus YKL101W, strain HSL1, hits give low values 0.989 | locus YKL193C, strain SDS22, hits give low values 0.99 | locus YKL203C, strain TOR2, hits give low values 1.06 | [5] 0.926 | locus YLR133W, strain CKI1, hits give low values 0.985 | locus YLR403W, strain SFP1, hits give low values 0.986 | locus YML070W, strain DAK1, hits give low values 0.987 | locus YMR001C, strain CDC5, hits give low values 0.99 | locus YMR205C, strain PFK2 (second series), hits give low values 0.997 | locus YMR277W, strain FCP1, hits give low values 0.991 | locus YNL006W, strain LST8, hits give low values 0.996 | locus YNL020C, strain ARK1, hits give low values 0.994 | locus YNL161W, strain CBK1, hits give low values 0.991 | [6] 0.977 | locus YNL207W, strain RIO2, hits give low values 0.992 | locus YNL222W, strain SSU72, hits give low values 0.996 | locus YNL307C, strain MCK1 (second series), hits give low values 0.986 | locus YOL078W, strain AVO1, hits give low values 0.998 | locus YOL136C, strain PFK27, hits give low values 0.979 | locus YOR061W, strain CKA2, hits give low values 0.996 | locus YOR119C, strain RIO1, hits give low values 1.03 | [7] 1 | locus YOR329C, strain SCD5, hits give low values 0.986 | locus YPL031C, strain PHO85, hits give low values 0.99 | locus YPL153C, strain RAD53, hits give low values 0.992 | locus YPL204W, strain HRR25, hits give low values 0.984 | locus YPL209C, strain IPL1, hits give low values 0.988 | [8] 0.935 | locus YPR025C, strain CCL1, hits give low values 0.986 | locus YPR106W, strain ISR1, hits give low values 0.991 | locus YPR111W, strain DBF20, hits give low values 0.984 | strain NNK1, hits give low values 0.987 | strain TSCII, hits give low values 0.995

CN1CC[C@@]2(C)c3cc(O)ccc3N(C)C12 (stereo partly specified)
inactive: locus YAL040C, strain CLN3, hits give low values 0.971 | locus YCL061C, strain MRC1 (second series), hits give low values 0.995 | locus YDR150W, strain NUM1, hits give low values 0.977 | locus YDR363W, strain ESC2, hits give low values 1.02 | locus YER002W, strain NOP16, hits give low values 0.998 | locus YGR078C, strain PAC10, hits give low values 0.982 | locus YGR229C, strain SMI1, hits give low values 1.03 | locus YJR075W, strain HOC1, hits give low values 1.01 | locus YMR263W, strain SAP30, hits give low values 0.993 | locus YMR307W, strain GAS1, hits give low values 1.02 | locus YNL153C, strain GIM3, hits give low values 0.941 | locus YNL175C, strain NOP13, hits give low values 0.989 | locus YNL197C, strain WHI3, hits give low values 0.969 | locus YNL224C, strain SQS1, hits give low values 1.02 | locus YOR083W, strain WHI5 (second series), hits give low values 0.975 | locus YPL055C, strain LGE1, hits give low values 0.985
